Data taken from the supplement of paper PMC9694430.

Assays:
Assay in all cases: thermal shift delta Tm vs DMSO control; higher = stronger stabilization (binding)
Conditions in all cases: 12.5 µM; protein concentration 2 µM
[1] = system: LOC_OS01G01410-cb001
Procedure, shortened: (§1)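 Compounds dissolved in DMSO were added to purified rice kinase domain constructs, which had been expressed in E. coli, for differential scanning fluorimetry. Each well held 19.5 μl of 2 μM kinase in 100 mM potassium phosphate pH 7.5, 150 mM NaCl, 10% glycerol and 5 × SYPRO Orange. Fluorescence was followed from 25°C to 95°C at a rate of 0.05°C/s. Shifts in Boltzmann-fitted melting temperature are triplicate means relative to DMSO-only protein.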

[2] = system: LOC_OS01G02750-cb003
Procedure, shortened: as §1

[3] = system: LOC_OS01G10900-cb004
Procedure, shortened: as §1

[4] = system: LOC_OS01G13800-cb001
Procedure, shortened: as §1

[5] = system: LOC_OS01G14860-cb001
Procedure, shortened: as §1

[6] = system: LOC_OS01G21960-cb002
Procedure, shortened: as §1

[7] = system: LOC_OS01G39600-cb002
Procedure, shortened: as §1

[8] = system: LOC_OS01G48390-cb002
Procedure, shortened: as §1

[9] = system: LOC_OS01G51400-cb002
Procedure, shortened: as §1

[10] = system: T1, LOC_OS01G52050-cb004
T1 sequence (whole entry): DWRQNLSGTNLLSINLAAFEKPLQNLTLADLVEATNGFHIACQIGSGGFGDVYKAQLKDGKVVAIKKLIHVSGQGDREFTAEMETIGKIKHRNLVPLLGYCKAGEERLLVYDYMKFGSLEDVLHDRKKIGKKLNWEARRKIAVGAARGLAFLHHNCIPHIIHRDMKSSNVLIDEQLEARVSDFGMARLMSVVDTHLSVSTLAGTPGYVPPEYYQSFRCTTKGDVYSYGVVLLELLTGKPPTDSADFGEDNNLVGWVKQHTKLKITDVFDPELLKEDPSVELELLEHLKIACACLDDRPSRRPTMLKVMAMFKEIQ
Procedure, shortened: as §1

Row | SMILES | thermal shift delta Tm [1] [°C] | thermal shift delta Tm [2] [°C] | thermal shift delta Tm [3] [°C] | thermal shift delta Tm [4] [°C] | thermal shift delta Tm [5] [°C] | thermal shift delta Tm [6] [°C] | thermal shift delta Tm [7] [°C] | thermal shift delta Tm [8] [°C] | thermal shift delta Tm [9] [°C] | thermal shift delta Tm [10] [°C]
1 | N#Cc1cnc(Nc2cc(NC[C@H]3CNCCO3)c(C(F)(F)F)cn2)cn1 | 0.36 | 2.89 | 0.47 | -0.18 | 2.93 | 0.6 | 0.93 | 2.58 | 0.75 | 5.23
2 | COc1nccnc1NS(=O)(=O)c1ccc(NC(=O)/C=C/c2ccc([N+](=O)[O-])s2)cc1 [Necrosulfonamide] | 1.29 | 0.21 | 2.42 | 1.27 | 0.78 | 0.24 | -1.55 | 0.84 | -0.04 | 0.81
3 | COc1cc2ncc(-c3ccccc3)nc2cc1OC [Tyrphostin AG 1296] | 2.03 | 1.6 | 0.44 | -0.26 | 0.28 | 0 | 0.47 | 0.55 | 0.63 | 1.69
4 | C[C@H](Nc1ncnc2nc[nH]c12)c1cc2cccc(Cl)c2c(=O)n1-c1ccccc1 [Duvelisib (IPI-145, INK1197)] | -0.46 | 0.34 | 0.09 | -0.35 | 0.37 | 0.25 | -0.51 | 1.02 | 0.38 | 0.47
5 | COc1ccc2c(Oc3ccc(NC(=O)c4c(C)n(CC(C)(C)O)n(-c5ccccc5)c4=O)nc3)ccnc2c1 | 0.36 | 1.62 | 0.28 | -0.07 | 1.58 | 0.62 | -0.29 | 0.51 | 0.18 | 1.2
6 | COCC(=O)NC/C=C/c1ccc2ncnc(Nc3ccc(Oc4ccc(C)nc4)c(C)c3)c2c1 | 1.96 | 0.21 | 0.42 | 0.2 | 0.11 | -0.07 | 1.61 | 0.4 | 0.03 | 0.35
7 | Oc1ccc(Nc2nc(-c3ccc(Cl)cc3)cs2)cc1 | 1.11 | 3.1 | 0.5 | 0.46 | 1.41 | -0.09 | 4.96 | 1.3 | 1.51 | 3.09
8 | O=C(Nc1ccc(OC(F)(F)F)cc1)c1sccc1NCc1ccnc2ccccc12 | 1.17 | 2.66 | 0.51 | 0.57 | 0.78 | 0.12 | 1.45 | 1 | 0.94 | 3.68
9 | CCN(C)S(=O)(=O)Nc1ccc(F)c(C(=O)c2c[nH]c3ncc(-c4cnc(C5CC5)nc4)cc23)c1F | 1.92 | 0.92 | 1.18 | 0.03 | 2.04 | 0.51 | 3.55 | 1.01 | 0.11 | 0.72
10 | COc1ccc(F)c(F)c1C(=O)c1cnc(NC2CCN(S(C)(=O)=O)CC2)nc1N | 0.43 | -0.36 | 0.34 | -0.08 | 2.35 | 0.93 | 0.19 | 0.42 | -0.07 | -0.14
11 | Nc1cc(C(F)(F)F)c(-c2cc(N3CCOCC3)nc(N3CCOCC3)n2)cn1 [Buparlisib (BKM120, NVP-BKM120)] | 0.58 | 0.22 | 0.31 | 0.04 | 0.19 | 0.6 | 0.55 | 0.7 | 0.92 | 0.06
12 | CCc1ccc(/C=C2/SC(=S)NC2=O)cc1 | 1.69 | 1.03 | 2.03 | 0.53 | 1.38 | 1.74 |  | 0.63 | 0.67 | 1.47
13 | C=CC(=O)Nc1cccc(Oc2nc(Nc3ccc(N4CCN(C)CC4)cc3)ncc2Cl)c1 | 4.21 |  | 3.56 | 0.23 | 1.91 | 1.42 | 3.8 | 7.69 | 1.75 | 3.38
14 | CC(=O)O/N=C1/C(c2c(O)[nH]c3cc(Br)ccc23)=Nc2ccccc21 [BIO-acetoxime] | 2.35 | -1.15 | -2.37 |  | 6.31 | 0.48 | -0.05 | 3.95 | 0.25 | 0.12
15 | O=c1ccc2ccc(O)c(O)c2o1 [Daphnetin] | 0.85 |  | 0.22 | 0.62 | 0.62 | 1.18 | -0.43 | 0.92 | 0.41 | 0.08
16 | COc1cc(Nc2ncc(F)c(Nc3ccc4c(n3)N(COP(=O)(O)O)C(=O)C(C)(C)O4)n2)cc(OC)c1OC [Fostamatinib (R788)] | 1.98 | -0.16 | 0.33 | -0.55 | 4.38 | 3.63 | 9.1 | 0.22 | 0.49 | 6.23
17 | COc1ccc(-c2ccc3ncc4c(c3c2)n(-c2ccc(N3CCNCC3)c(C(F)(F)F)c2)c(=O)n4C)cn1 | 1.5 | 2.95 | 0.97 | 0.05 | 2.59 | 2.58 | 0.22 | 0.42 | -0.17 | 4.2
18 | O=C(NOCCO)c1ccc2cncn2c1Nc1ccc(I)cc1F | 1.18 | 5.7 | 1.31 | 1.55 | 3.41 | 0.59 | -0.21 | 1.12 | 0.54 | 0.41
19 | N#Cc1c(Oc2ccc(F)c(NC(=O)Cc3cccc(C(F)(F)F)c3)c2)ccc2nc(NC(=O)C3CC3)sc12 | 1 | 2.13 | 0.14 | 0.81 | 0.57 | 1.14 | 0.16 | 1.04 | 1.02 | 0.32
20 | Cn1c(Nc2ccc(C(F)(F)F)cc2)nc2cc(Oc3ccnc(-c4ncc(C(F)(F)F)[nH]4)c3)ccc21 | 2.71 | 15.5 | 2.13 | 3.67 | 5.02 | 4.72 | 5.68 | 4.18 |  | 6.02
21 | COc1ccc(CNC(=O)Nc2ncc([N+](=O)[O-])s2)cc1 | 0.9 | 0.85 | 0.34 | 0.54 | 3.27 | 1.49 | -4.25 | 0.63 | -0.45 | 0.42
